Structures are written as SMILES. In all, about 340,000 compounds went through this assay and about 2,100 (0.62%) were called active. The list is a sample of the results. Potency and affinity values are given separately. A number with no mark means an inactive call.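 The calls were made as follows: active = first-screen hits whose inhibition reached a set limit at any dose in the follow-up dose series; inconclusive = inhibition above the set first-screen limit but never retested; inactive = the rest.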

Sequence of Rac GTPase-activating protein 1 (Homo sapiens) (Q9H0H5 whole entry, looked up): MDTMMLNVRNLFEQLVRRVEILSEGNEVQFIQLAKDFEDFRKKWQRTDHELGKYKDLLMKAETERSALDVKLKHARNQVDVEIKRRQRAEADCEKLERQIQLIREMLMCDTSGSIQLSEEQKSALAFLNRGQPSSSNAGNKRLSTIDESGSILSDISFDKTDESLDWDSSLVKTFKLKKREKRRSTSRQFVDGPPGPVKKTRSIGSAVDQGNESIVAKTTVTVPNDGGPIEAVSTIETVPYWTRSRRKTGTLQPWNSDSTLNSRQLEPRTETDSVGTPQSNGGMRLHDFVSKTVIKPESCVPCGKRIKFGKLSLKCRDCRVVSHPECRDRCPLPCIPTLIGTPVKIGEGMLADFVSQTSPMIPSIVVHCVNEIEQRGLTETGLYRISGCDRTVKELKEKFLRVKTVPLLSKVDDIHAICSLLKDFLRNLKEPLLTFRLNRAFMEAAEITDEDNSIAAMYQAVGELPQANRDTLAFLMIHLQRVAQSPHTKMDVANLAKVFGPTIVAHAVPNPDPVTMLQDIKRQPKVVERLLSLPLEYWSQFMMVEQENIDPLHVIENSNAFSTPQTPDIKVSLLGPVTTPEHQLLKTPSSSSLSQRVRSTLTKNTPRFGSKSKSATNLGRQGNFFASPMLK

This test has as its target Rac GTPase-activating protein 1 (Homo sapiens) (UniProt Q9H0H5). Kind of test: MgcRacGAP GTPase-activating activity inhibitors, confirmation, biochemical, ADP Hunter fluorescence, primary and confirmatory (AID 624330).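 Also: fluorescence reports GDP produced by GAP-driven GTP hydrolysis.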 As to conditions: MgcRacGAP-stimulated Rac1 GTP hydrolysis, at 30 µM, active compounds read high, GST-tagged Rac1 F28L mutant substrate.
For the molecule `Cc1cc(C)n(C(=O)CNc2cccc(Cl)c2C)n1`, the inhibition is 5.52%.

As for `N#CC1(Nc2ccc(Br)cc2)CCCC1`, the inhibition is 2.57%. For the molecule `Cc1ccc(NC2(C#N)CCCC2)cc1`, the inhibition was 4.1%. Regarding `COc1ccc(C(CNC(=O)c2ccc(S(=O)(=O)N(C)C)cc2)N2CCCC2)cc1` (stereo unspecified), the inhibition is -5.33%. Then `N#CC1(NC(=O)CSc2nnc3n2CCCCC3)CCCCC1`, with 4.53%; and `CC(NC(=O)COC(=O)c1ccc(S(=O)(=O)N2CCOCC2)cc1)c1ccccc1` (stereo unspecified), with -3.85%. Turning to `Cc1c(NC(=O)Cc2cccs2)cccc1[N+](=O)[O-]`, the inhibition was 6.13%. Then `CC(C)c1ccc(/C=N/Nc2cc(N3CCOCC3)nc(N3CCOCC3)n2)cc1`, with 2.24%; and `Oc1ccc(/C=N/Nc2cc(N3CCCC3)nc(N3CCCC3)n2)cc1`, with 7.45%; and `Oc1cccc(/C=N/Nc2cc(N3CCOCC3)nc(N3CCOCC3)n2)c1`, with 18.3%.

For the molecule `Cc1cccc(/C=N/Nc2cc(N3CCOCC3)nc(N3CCOCC3)n2)c1`, the inhibition was -20.8%. Take `Oc1ccc(/C=N/Nc2cc(N3CCCC3)nc(N3CCCC3)n2)cc1O`: the inhibition is 23.7%. The figure for `Oc1ccccc1/C=N/Nc1cc(N2CCCC2)nc(N2CCCC2)n1` is -4.19%; for `O=C(Cn1c(-c2ccccc2)noc1=O)N1CCC(Cc2ccccc2)CC1` it is 5.27%. Then `O=C(CNCc1ccccc1)Nc1cccc(Cl)c1Cl`, with 27.2%. Turning to `CCCCCN(C(=O)CCC(=O)OCC(=O)c1c(C)cc(C)cc1C)c1c(N)n(CCCC)c(=O)[nH]c1=O`, the inhibition was 3.32%. The figure for `CCN(C(=O)c1c(N)cnn1C)c1ccccc1` is -2.97%; for `COc1ccc(N2CCN(C(=O)COC(=O)c3cccc(S(=O)(=O)Nc4cccc(C)c4)c3)CC2)cc1` it is 5.68%; for `CCOC(=O)c1oc2cc(C)cc(C)c2c1C` it is 4.4%. Take `CCOC(=O)c1oc2cccc(O)c2c1C`: the inhibition is 5.83%.

`Cc1ccc(-n2ncc3c2CC(C)(C)CC3NC(=O)c2c(C)noc2C)cc1` (stereo unspecified): the inhibition is 5.31%. Then `CC(=O)Nc1ccc(S(=O)(=O)Nc2cc(C)cn(Cc3ccccc3)c2=O)cc1`, with 3.18%; and `O=C(CN1CCN(S(=O)(=O)c2ccc3ccccc3c2)CC1)N1CCc2ccccc2C1`, with 10.7%; and `O=C(CN1CCN(S(=O)(=O)c2ccc(F)c(Cl)c2)CC1)N1CCc2ccccc2C1`, with 2.62%. Regarding `O=C(CN1CCN(S(=O)(=O)c2cc(C(F)(F)F)ccc2Cl)CC1)N1CCc2ccccc2C1`, the inhibition was 9.9%. Then `COc1ccc(S(=O)(=O)N2CCN(CC(=O)N3CCc4ccccc4C3)CC2)cc1OC`, with 7.25%.

Source of the values: PubChem BioAssay AID624330 (Southern Research Specialized Biocontainment Screening …, 2012).
